Compounds without any hit were thinned out: in the full panel of roughly 83,000, 20% have a hit.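 A percent growth of 40 corresponds to 60% growth inhibition; 0 means no net growth; -100 means all cells died. Active threshold: below 10.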 Values without a mark were called inactive. The source made the active and inactive calls.

Among the test systems are DU-145 prostate; K-562 leukemia; MALME-3M melanoma; MDA-MB-231 breast; RXF 393 renal; SF-268 CNS; SF-295 CNS; SF-539 CNS; UACC-257 melanoma; M14 melanoma; HCT-15 colon; HT29 colon; SNB-75 CNS; SNB-19 CNS; U251 CNS; PC-3 prostate; SK-MEL-5 melanoma; UACC-62 melanoma; LOX IMVI melanoma; SK-MEL-28 melanoma.
Experiment in all cases: NCI-60 one-dose screen, 48 h (100 = growth as untreated, 0 = no growth, -100 = all killed)
What all share (details): 10 µM unless noted

For the compound `CCSc1ccc([C@@H]2[C@@H](N)C(=O)N2c2cc(OC)c(OC)c(OC)c2)cc1`, the growth was 23.7% in the experiment with DU-145 prostate; 7.64% (active) in the experiment on K-562 leukemia; 63.8% in the experiment on MALME-3M melanoma; 41% with MDA-MB-231 breast; -17% (active) in the experiment with RXF 393 renal; 54.6% in the experiment with SF-268 CNS. The growth was 10.2% in the experiment on SF-295 CNS; -22.6% (active) in the experiment with SF-539 CNS; 67.7% with UACC-257 melanoma; -15.5% (active) in the experiment with M14 melanoma; 19.9% with HCT-15 colon; 12.1% in the experiment on HT29 colon. The growth is 36.2% in the experiment with SNB-75 CNS; 32% in the experiment with SNB-19 CNS; 28.1% with U251 CNS; 28.5% in the experiment with PC-3 prostate; 20% in the experiment with SK-MEL-5 melanoma; 33.9% in the experiment on UACC-62 melanoma. For the same compound, the figures for the growth in the experiment on LOX IMVI melanoma and with SK-MEL-28 melanoma were 50.7% and 61.6%, respectively.

For `CCCCn1c(C)nc2cc(Nc3nc(Cl)nc4nc[nH]c34)ccc21`, the growth in the experiment on DU-145 prostate was 89.6%; in the experiment with K-562 leukemia it was 90.3%; in the experiment on MALME-3M melanoma it was 79.8%; in the experiment on MDA-MB-231 breast, 75%; with RXF 393 renal, 81.9%; in the experiment on SF-268 CNS it was 92.4%. For the same compound, the growth in the experiment with SF-295 CNS is 74.5%; with SF-539 CNS, 76.3%; in the experiment with UACC-257 melanoma it was 100%; with M14 melanoma it was 86.8%; in the experiment with HCT-15 colon, 90.7%; in the experiment on HT29 colon, 83.6%. Moreover, the growth is 78.4% with SNB-75 CNS; 87.4% in the experiment on SNB-19 CNS; 77.2% in the experiment on U251 CNS; 59.7% in the experiment on PC-3 prostate; 73.6% with SK-MEL-5 melanoma; 73% with UACC-62 melanoma. The growth is 90.4% in the experiment on LOX IMVI melanoma and 99.4% in the experiment with SK-MEL-28 melanoma.

As to `CS(=O)(=O)Nc1cc(-c2cc3ncc(C#N)c(Nc4ccc(Oc5ccccc5)c(Cl)c4)c3s2)cnc1Cl`, the growth was 48.1% in the experiment on DU-145 prostate; 51.5% in the experiment with K-562 leukemia; 74.5% with MALME-3M melanoma; 45.3% in the experiment with MDA-MB-231 breast; 15.9% in the experiment on RXF 393 renal; 52.8% in the experiment on SF-268 CNS. Besides, the growth in the experiment with SF-295 CNS was 38.4%; in the experiment with SF-539 CNS, 57.8%; in the experiment on UACC-257 melanoma it was 68.2%; in the experiment on M14 melanoma it was 50.1%; in the experiment with HCT-15 colon, 37.2%; in the experiment on HT29 colon, 57.6%. For the same compound, the growth was 39.2% with SNB-75 CNS; 62.8% in the experiment on SNB-19 CNS; 44.6% with U251 CNS; 45.5% with PC-3 prostate; 52.5% in the experiment with SK-MEL-5 melanoma; 22% in the experiment on UACC-62 melanoma. Further, the growth in the experiment with LOX IMVI melanoma is 25.9%; in the experiment on SK-MEL-28 melanoma it was 62.3%.

Consider `COc1ccc(-c2nc(-c3ccccc3OCc3ccccc3OC)nc(C)c2C(C)=O)cc1`, for which the growth with DU-145 prostate is 92.8%; in the experiment with K-562 leukemia, 81.6%; in the experiment with MALME-3M melanoma, 92.5%; in the experiment on MDA-MB-231 breast, 64.3%; in the experiment on RXF 393 renal it was 92.6%; in the experiment with SF-268 CNS it was 94.7%. Also, the growth is 91.8% with SF-295 CNS; 101% in the experiment with SF-539 CNS; 96% in the experiment with UACC-257 melanoma; 84.2% in the experiment on M14 melanoma; 78.9% in the experiment on HCT-15 colon; 56.9% in the experiment on HT29 colon. Moreover, the growth with SNB-75 CNS was 83.8%; with SNB-19 CNS it was 93.7%; in the experiment with U251 CNS, 90.2%; with PC-3 prostate it was 56.8%; in the experiment with SK-MEL-5 melanoma, 91.3%; in the experiment on UACC-62 melanoma, 54.7%. Moreover, the values for the growth in the experiment on LOX IMVI melanoma and in the experiment with SK-MEL-28 melanoma were 98.7% and 101%, respectively.

For the compound `COc1ccc(C2=Nn3c(nnc3-c3ccc(Cl)cc3N)SC2)cc1`, the growth with DU-145 prostate is 117%; in the experiment with K-562 leukemia it was 102%; in the experiment on MALME-3M melanoma it was 104%; in the experiment with MDA-MB-231 breast, 85.7%; with RXF 393 renal, 104%; in the experiment on SF-268 CNS it was 106%. Further, the growth was 94.3% with SF-295 CNS; 102% in the experiment on SF-539 CNS; 95% in the experiment on UACC-257 melanoma; 107% in the experiment with M14 melanoma; 96.1% in the experiment on HCT-15 colon; 110% in the experiment on HT29 colon. Further, the growth was 85.4% in the experiment with SNB-75 CNS; 101% in the experiment with SNB-19 CNS; 92.5% in the experiment with U251 CNS; 95.1% in the experiment with PC-3 prostate; 97.8% in the experiment on SK-MEL-5 melanoma; 86.6% in the experiment on UACC-62 melanoma. The results for the growth in the experiment with LOX IMVI melanoma and in the experiment on SK-MEL-28 melanoma were 89.7% and 97.8%, respectively.

For `c1ccc(-c2[nH]c3ccccc3c2-c2ccccc2)cc1`, the growth with DU-145 prostate is 99.7%; in the experiment on K-562 leukemia it was 83.4%; with MALME-3M melanoma, 93.9%; in the experiment on MDA-MB-231 breast, 84.7%; in the experiment on RXF 393 renal, 149%; with SF-268 CNS, 106%. Besides, the growth in the experiment with SF-295 CNS was 87.9%; in the experiment with SF-539 CNS, 84.6%; in the experiment on UACC-257 melanoma, 101%; in the experiment with M14 melanoma it was 89.5%; with HCT-15 colon, 79.6%; with HT29 colon, 88.4%. For the same compound, the growth in the experiment with SNB-75 CNS was 84.7%; with SNB-19 CNS, 97.5%; in the experiment with U251 CNS, 87.8%; in the experiment on PC-3 prostate, 79.4%; in the experiment on SK-MEL-5 melanoma, 104%; in the experiment on UACC-62 melanoma, 75.8%. Also, the growth was 79.8% with LOX IMVI melanoma and 119% with SK-MEL-28 melanoma.

As to `COc1cccc(OCC(O)CN2CCN(c3ccccc3)CC2)c1` (stereo not given), the growth in the experiment with DU-145 prostate was 116%; with K-562 leukemia it was 92.4%; with MALME-3M melanoma it was 145%; in the experiment on MDA-MB-231 breast it was 108%; in the experiment with RXF 393 renal, 163%; in the experiment with SF-268 CNS it was 106%. The growth is 113% in the experiment with SF-295 CNS; 100% in the experiment on SF-539 CNS; 134% in the experiment with UACC-257 melanoma; 104% in the experiment with M14 melanoma; 117% with HCT-15 colon; 103% in the experiment on HT29 colon. Moreover, the growth in the experiment with SNB-75 CNS is 96.5%; in the experiment on SNB-19 CNS, 105%; in the experiment on U251 CNS, 108%; with PC-3 prostate, 109%; with SK-MEL-5 melanoma, 108%; in the experiment with UACC-62 melanoma, 94.3%. Also, the growth was 104% in the experiment with LOX IMVI melanoma and 81.4% in the experiment on SK-MEL-28 melanoma.

For `Cc1ccc(C2CC(c3cccs3)=NN2c2ccc(S(N)(=O)=O)cc2)s1` (stereo not given), the growth in the experiment with DU-145 prostate is 99.2%; in the experiment on K-562 leukemia, 77.9%; with MALME-3M melanoma, 79.4%; with MDA-MB-231 breast, 91.6%; in the experiment with RXF 393 renal, 93.1%; with SF-268 CNS, 96.5%. Further, the growth with SF-295 CNS is 98.3%; in the experiment on SF-539 CNS, 104%; in the experiment with UACC-257 melanoma it was 36.3%; in the experiment on M14 melanoma it was 81.9%; in the experiment on HCT-15 colon, 80.8%; in the experiment with HT29 colon, 86.5%. The growth was 74.5% with SNB-75 CNS; 84.8% in the experiment with SNB-19 CNS; 78.5% in the experiment with U251 CNS; 56.4% with PC-3 prostate; 65.7% with SK-MEL-5 melanoma; 44.1% with UACC-62 melanoma. Also, the growth in the experiment with LOX IMVI melanoma is 104%; in the experiment on SK-MEL-28 melanoma, 64.9%.

Values taken from PubChem BioAssay (NCI).
